Only some compounds are listed: those with a hit (about 0.96% of all), similar ones and a draw of the others.
TexasRed autofl = Texas Red region autofluorescence; Compound fluorescence, Texas Red channel, 547/618 nm; stronger effect = higher value; 59,000 tested, 0.06% active; max dye-equivalent concentration, M; AID 587; in the data active = max dye-equivalent concentration above about 10 nM; inconclusive = between about 1.1 nM and that limit
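Compound fluorescence was read after 15 min at room temperature in 100 mM Tris, pH 8.0, using 547 nm excitation and 618 nm emission across a concentration series. It was expressed as Texas Red dye-equivalent concentration from an on-plate standard curve.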
A647 autofl = A647 region autofluorescence; Compound fluorescence, A647 channel (570/671 nm), Tris buffer; max dye-equivalent concentration, M; 59,000 tested, under 10 active; AID 592;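 note: values scaled relative to a standard on each plate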
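Spectral profiling of library compounds in pH 8.0 Tris: 15 min room-temperature incubation, single ex/em pair (570/671 nm), response normalized to Alexa 647 equivalents.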
Resorufin fluor = compounds fluorescent in resorufin spectral region | 59,000 tested, 0.04% active | AID 588 | max dye-equivalent concentration, M | Compound fluorescence, resorufin region 547/598 nm, buffer; stronger effect = higher value
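Tris 100 mM pH 8.0; compound added, 15 min RT; CCD imager read, ex 547 nm/em 598 nm; signal normalized to resorufin standard curve (six concentrations per plate) as dye-equivalent concentration.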
Rhodamine autofl = compound fluoresces in the rhodamine spectral region | Rhodamine-region fluorescence, 547/598 nm, Tris buffer; stronger effect = higher value | max dye-equivalent concentration, M | AID 594 | 59,000 tested, 0.05% active; in the data active = max dye-equivalent concentration above about 11 nM; inconclusive = between about 1.1 nM and that limit
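Compound fluorescence in 100 mM Tris, pH 8.0, read after 15 min at room temperature with 547 nm excitation and 598 nm emission. Output is dye-equivalent concentration from an on-plate rhodamine standard series.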
A488 autofl = A488 region autofluorescence | compound autofluorescence, A488 spectral region, dye equivalency; Compound Type: qHTS ECL - MLSMR | max dye equivalency, M | 59,000 tested, 0.1% active
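Intrinsic compound fluorescence is measured in 100 mM Tris buffer at pH 8.0 following 15 min incubation at room temperature. Intensities at 480 nm excitation/540 nm emission are calibrated to an on-plate A488 concentration series, giving dye-equivalent concentrations.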
Fluorescein fluor = compound autofluorescence in fluorescein spectral region; Compound autofluorescence, 480/540 nm, fluorescein-equivalent; stronger effect = higher value; max fluorescein-equivalent concentration, M; 59,000 tested, 0.91% active; in the data active = max fluorescein-equivalent concentration above about 10 nM; inconclusive = between about 1.1 nM and that limit
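Values reflect compound autofluorescence, normalized to fluorescein on the same plate and reported at each tested concentration. Conditions: 100 mM Tris pH 8.0, room temperature, 15 min, excitation 480 nm, emission 540 nm.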
An asterisk follows results filed as active; i = inactive; ? = inconclusive; ! = a repeat was not active. Unless noted, the rule behind the calls is not given here.

SMILES	TexasRed autofl	A647 autofl	Resorufin fluor	Rhodamine autofl	A488 autofl	Fluorescein fluor
c1ccc(CCNc2ncnc3c2nnn3Cc2ccccc2)cc1	i	2.6e-09	i	i	i	1.2e-08M*
CCOc1ccc(/C=c2\sc3nc(-c4ccco4)nn3c2=O)cc1OCC	i	7.2e-09	i	i	?	1.2e-07M*
CCOC(=O)Nc1nc(-c2ccccc2)c(C)s1	i	1.9e-08	i	i	i	?
COCCn1c(=O)c(C)nc2cnc(Nc3cccc(OC)c3)nc21	i	1e-09	i	i	i	i
O=C1c2ccccc2-c2onc3ccc(NCCCn4ccnc4)c1c23	1.4e-07M*	5.1e-08	6.5e-07M*	6.2e-07M*	2.6e-07M*	4.6e-06M*
COc1cc(-c2ccc(N=Nc3ccc4c(S(=O)(=O)O)cc(S(=O)(=O)O)c(N)c4c3O)c(OC)c2)ccc1N=Nc1ccc2c(S(=O)(=O)O)cc(S(=O)(=O)O)c(N)c2c1O	?	2.3e-09	i	i	i	?
Cc1cccn2c(=O)c3cc(C#N)c(=NC(=O)c4ccc5c(c4)OCO5)n(CC(C)C)c3nc12	i	3.6e-08	i	i	i	i
CCOC(=O)C1CCN(c2nc3ccccc3nc2C(C#N)C(=O)OC(C)C)CC1 (stereo not drawn)	i	6.6e-09	i	i	i	1.3e-08M*
Cc1ccccc1/C=C\C1=NCCN1	i	4.8e-08	i	i	i	?
CC(=O)C1=C(C)OC(N)=C(C#N)C1c1ccco1 (stereo not drawn)	i	1e-09	i	i	i	?
COc1cc(/C=c2\s/c(=C(/C#N)C(=O)N3CCCC3)n(-c3ccccc3)c2=O)ccc1O	i	1e-09	i	i	i	?
C/C(=C\CNc1ncnc2c1ncn2[C@@H]1O[C@@H](CO)[C@@H](O)[C@H]1O)CO	i	1e-09	i	i	i	i
CC1(C)CC(=O)C2=C(C1)OC(N)=C(C#N)C21CCN(Cc2ccccc2)CC1	i	3.7e-08	i	i	?	3.2e-08M*
CC1(C)Cc2c(C#N)c(N)sc(=S)c2CS1	i	1e-09	i	i	i	1.1e-08M*
CN(C)c1ccc(N/C=C/C(=O)c2ccccc2)cc1	i	1.2e-08	i	i	i	1.4e-08M*
CC(C)(C)OC(=O)N1CC=C2C(C#N)=C(N)C(C#N)(C#N)[C@H](c3cccnc3)[C@H]2C1	i	7.7e-08	i	i	i	?
CC(C)OC(=O)CC(=O)c1sc2nc3c(cc2c1N)CN(C)CC3	i	2.6e-08	i	i	?	1.9e-07M*
C[C@@H]1O[C@@H](OC[C@@H]2O[C@@H](Oc3c(-c4ccc(O)c(O)c4)oc4cc(O)cc(O)c4c3=O)[C@H](O)[C@H](O)[C@@H]2O)[C@H](O)[C@H](O)[C@@H]1O	i	3.8e-09	i	i	i	?
COc1cccc2c1[C@H](CO)N1[C@H](C#N)[C@@H]3C[C@H](C(=O)O)[C@@H]([C@@H]1C2)N3C	i	1e-09	i	i	i	?
N[C@@H](Cc1c[nH]c2ccccc12)C(=O)NCC(=O)O	i	3.8e-09	i	i	i	i
O=C(O)[C@@H]1CCCN[C@H]1C(=O)O	?	1e-09	i	i	i	i
Cc1ccc(S(=O)(=O)c2cc3c(=O)n4ccccc4nc3n(Cc3ccco3)c2=N)cc1	?	7.5e-09	i	i	i	1.5e-08M*
O=c1c2ccccc2c(/C=N/n2cnnc2)c(O)n1-c1ccccc1F	i	2.8e-09	i	i	i	1.3e-08M*
C=C1C(=O)O[C@H]2C[C@@]3(C)CCCC(=C)[C@@H]3C[C@H]12	?	5.2e-09	i	i	i	i
Cc1ccc2nc3sc(C(=O)N4CCOCC4)c(N)c3cc2c1	i	1.1e-09	i	i	?	8.1e-08M*
SMILES	TexasRed autofl	A647 autofl	Resorufin fluor	Rhodamine autofl	A488 autofl	Fluorescein fluor
O=C(CCC1COc2ccccc2O1)Nc1cccnc1 (stereo not drawn)	i	2e-08	i	i	i	1.7e-08M*
O=c1c(O)c(-c2cccs2)oc2ccccc12	?	1.2e-09	i	i	?	3.2e-08M*
Cc1c(N=C2Nc3cccc4cccc2c34)c(=O)n(-c2ccccc2)n1C	i	2.7e-09	i	i	?	1.5e-07M*
COc1ccc(O)c(C(=O)c2cc(C#N)c(=O)n(-c3c(C)n(C)n(-c4ccccc4)c3=O)c2)c1	i	1e-09	i	i	?	1.2e-07M*
CCn1cc(C(=O)NCc2ccccn2)c(=O)c2cc(S(=O)(=O)N3CCCCC3)ccc21	?	3.6e-08	?	?	i	1.7e-08M*
Nc1cc(C(=O)O)[nH]c(=O)n1	i	6.4e-09	i	i	i	1.1e-08M*
CCOc1ccccc1-n1c(SCC(N)=O)nnc1-c1cccnc1	i	5e-09	i	i	i	i
O=C(Cn1ccccc1=O)c1cccs1	i	1e-09	i	i	i	i
Cc1ccc(C2NC(=O)c3c(sc4c3CCN(C)C4)N2)s1 (stereo not drawn)	i	4.5e-08	i	i	i	1.6e-08M*
CC1(C)[C@@H]2CC[C@]1(CC(=O)O)[C@H](Cl)C2	i	1.6e-08	i	i	i	i
COc1ccc(-c2coc3cc(O[C@@H]4O[C@@H](CO)[C@@H](O)[C@@H](O)[C@H]4O)cc(O)c3c2=O)cc1	i	5.2e-09	i	i	i	i
C=C[C@H]1CN2CC[C@@H]1C[C@@H]2[C@@H](O)c1ccnc2ccc(OC)cc12	i	4.8e-08	i	i	i	?
Cc1ccc(-c2c3c(=O)n(C)c(=O)n(C)c3c3c(C)cc(C)nn23)cc1	?	2.7e-08	i	i	i	1.3e-08M*
C[C@@H]1C(=O)O[C@@H]2C[C@@]34[C@H]5C[C@@H](C(C)(C)C)[C@@]36[C@@H](OC(=O)[C@@H]6O)O[C@]4(C(=O)O5)[C@@]12O	i	1e-09	i	i	i	i
N[C@H](CS(=O)O)C(=O)O	?	1.7e-09	i	i	i	i
CCN1C(=S)SC(=O)C1=C1C=C(C)N(CCO)C(C)=C1	i	1e-09	i	i	i	?
COc1ccc(C(=O)N2CCC3(CCCN(c4cccc(-c5ccccc5)c4)C3)CC2)cc1	i	1.6e-08	i	i	i	1.4e-08M*
N#Cc1c(N)sc(=S)c2c1CCCCC2	i	1e-09	i	i	i	3.4e-08M*
